Measured values published in article PMC4552634, “A New Set of Chemical Starting Points with Plasmodium falciparum Transmission-Blocking Potential for Antimalarial Drug Discovery” (PLoS ONE, 2015).
Like-named read-outs stand apart in the source and are kept apart here. Screen size: about 13,000 compounds; about 3,200 (25%) showed an effect of 50% or more. The list shows a part of the results.

System: P. falciparum stage V gametocytes
Design: BacTiter-Glo ATP luminescence viability of purified stage V gametocytes in 384-well plates, per cent inhibition versus DMSO
Conditions: 48 h, 5 µM, inhibitor

## Cc1c(S(=O)(=O)Nc2ccc3nccc(N4CCN[C@H](C)C4)c3c2)sc2ccc(Cl)cc12 [TCMDC-139483]
  % Inhibition: -5.538%

## Fc1ccc2nc(-c3ccc(-c4ccc(CN5CCCCC5)cc4)s3)[nH]c2c1 [TCMDC-133897]
  % Inhibition: -55.88%

## O=c1cc(NCCCNCc2cc(Cl)c(Cl)cc2Cl)[nH]c2ccccc12 [TCMDC-139631]
  % Inhibition: -58.3%

## Clc1ccc(-c2cc(-c3csc(NCCN4CCOCC4)n3)on2)c(Cl)c1 [TCMDC-140322]
  % Inhibition: 15.06%

## COc1cc(Nc2nccc(N3CCC(NC(=O)C(C)c4ccc(Cl)cc4)C3)n2)cc(OC)c1OC (stereo not drawn) [TCMDC-133623]
  % Inhibition: 58.38%

## COc1ccc2nccc([C@@H](O)CN3CCC(NCc4nc5c(cc4Cl)OCC(=O)N5)C(F)C3)c2c1 (stereo partly drawn) [TCMDC-141722]
  % Inhibition: 15.19%

## OC(c1ccc(Cl)cc1)(c1ccc(Cl)cc1)C(c1ccc(Cl)cc1)n1ccnc1 (stereo not drawn) [TCMDC-125069]
  % Inhibition: 44.24%

## Cc1cc(O)c(CNC2CCCCC2)cc1C [TCMDC-137589]
  % Inhibition: -0.1252%

## COc1cccc(NC(=O)NC2CCN(CCCCCNC(=O)/C=C/c3ccc(Cl)c(Cl)c3)CC2)c1 [TCMDC-139388]
  % Inhibition: 31.25%

## CC(C)CNCc1ccc(-c2cccc(CN(C(=O)NC3CCCCC3)C3CCN(Cc4ccccc4)CC3)c2)cc1 [TCMDC-140628]
  % Inhibition: 92.69%

## CCN(CC1CCN(CC2(O)CCOCC2)CC1)c1cc(C)nc(Nc2ccc(Cl)cc2)n1 [TCMDC-133808]
  % Inhibition: 30.17%

## N=C(N)c1nc2ccccc2s1 [TCMDC-123945]
  % Inhibition: 9.097%

## CCC1(CC)CN(c2ccccc2)c2ccc(O)cc2S(=O)(=O)C1CC(C)C (stereo not drawn) [TCMDC-137217]
  % Inhibition: -89.07%

## C=CCc1cccc(OC)c1OCCCON1C(N)=NC(N)=NC1(C)C [TCMDC-131337]
  % Inhibition: -10.44%

## Cc1cccc2nc(-c3cccc(-c4ccc(CNCc5cnn(-c6ccccc6)n5)cc4)c3)[nH]c12.O=C(O)C(F)(F)F [TCMDC-132965]
  % Inhibition: -15.5%

## COc1ccccc1-n1c(-c2ccc3ccccc3c2)csc1=NC(=O)c1ccccc1 [TCMDC-125668]
  % Inhibition: -1.763%

## COc1cccc2cc(C(=O)N[C@@H](CC(C)C)C(=O)Nc3cc(F)ccc3Br)oc12 [TCMDC-135547]
  % Inhibition: 2.093%

## COc1ccc(CNCC(C)(C)c2nc(-c3ccc(Cl)c(O)c3)c(-c3ccncc3)[nH]2)cc1 [TCMDC-140538]
  % Inhibition: -60.58%

## CC1(C)N=C(N)N=C(N)N1c1cc(Cl)c(Cl)c(Cl)c1 [TCMDC-137508]
  % Inhibition: -8.001%

## COc1ccc2ncc(F)c([C@H](O)CN3CCC(NCc4ccc5c(c4)NC(=O)CO5)CC3)c2c1 [TCMDC-135829]
  % Inhibition: -7.754%

## Cn1cnc2c(SCc3ccccc3OCc3ccccc3)ncnc21 [TCMDC-136495]
  % Inhibition: -28.48%

## COc1ccc2nccc([C@@H](O)CN3CCC(NCC4COc5ccccc5O4)CC3)c2c1 (stereo partly shown) [TCMDC-140733]
  % Inhibition: 86.29%

## CCN(CC)CCN(Cc1ccc(-c2ccc(C(F)(F)F)cc2)cc1)C(=O)Cn1c(CCc2c(F)cc(F)cc2F)nc(=O)c2ccccc21 [TCMDC-140967]
  % Inhibition: 61.03%

## O=C(Nc1cccnc1)c1cc(C(=O)Nc2cccnc2)cc([N+](=O)[O-])c1 [TCMDC-125067]
  % Inhibition: -34.07%

## CCN(c1ccc(O)c(CN2CCCCC2)c1)c1ccc([N+](=O)[O-])cn1 [TCMDC-138001]
  % Inhibition: 10.77%

## O=C(Nc1ccc(Br)c(Cl)c1)c1cc([N+](=O)[O-])cc2cn[nH]c12 [TCMDC-123693]
  % Inhibition: 77.61%

## CC(=O)Nc1cccc(CNc2cc(C)nc(Nc3ccc(C)cc3)n2)c1 [TCMDC-133461]
  % Inhibition: 27.64%

## Cc1cccc2nc(-c3ccc(-c4ccc(CN5CC(C)OC(C)C5)cc4)cc3)[nH]c12.O=C(O)C(F)(F)F (stereo not shown) [TCMDC-133823]
  % Inhibition: -0.7329%

## CCC[C@@H]([C@@H](CC1CCCCC1)C(=O)N[C@H](C(=O)Nc1nccc(N)n1)C(C)(C)C)N(O)C=O [TCMDC-138127]
  % Inhibition: 6.724%

## CC(C)c1ccc(CN2CCCCC(NC(=O)c3cc(-c4ccccc4F)cs3)C2)cc1 (stereo not shown) [TCMDC-134462]
  % Inhibition: -8.212%

## COc1ccc2nccc([C@@H](O)CN3CCC(NC(=O)Cn4nc(-c5ccc(C(F)(F)F)cc5)ccc4=O)CC3)c2c1 [TCMDC-141042]
  % Inhibition: -2.454%

## c1ccc2c(NCCc3c[nH]cn3)c3ccccc3nc2c1 [TCMDC-124424]
  % Inhibition: 5.484%

## O=C(/C=C/c1ccc(Cl)c(Cl)c1)NCCCCCN1CCCN(C(=O)Nc2ccc([N+](=O)[O-])cc2)CC1 [TCMDC-135754]
  % Inhibition: -58.55%

## CCc1ccc(CN2CCC(CNC(=O)c3cc(-c4ccccc4F)cs3)C2)cc1 (stereo not shown) [TCMDC-134431]
  % Inhibition: 96.16%

## CC[C@H]1CN2CC[C@@H]1C[C@H]2[C@H](O)c1cc(-c2cc(Cl)cc(Cl)c2)nc2ccc(OC)cc12 [TCMDC-141351]
  % Inhibition: 45.7%

## COC(=O)c1cccc(CNCc2ccc(-c3ccc(-c4nc5cc(C(F)(F)F)ccc5[nH]4)s3)cc2)c1.O=C(O)C(F)(F)F [TCMDC-132958]
  % Inhibition: -50.86%

## CCOC(=O)c1ccc2nc(-c3ccc(C(=O)NCc4ccc(C(C)(C)C)cc4)cc3)[nH]c2c1 [TCMDC-140576]
  % Inhibition: -8.95%

## O=C(N/C=N/c1cc([N+](=O)[O-])c(-c2cccnc2)n1-c1ccc(O)cc1)c1ccccc1 [TCMDC-125227]
  % Inhibition: -2.82%

## Cc1cc(F)ccc1-c1nc(N(C)CCN(C)C(=O)N(C)c2ccccc2)nc2c1ccc(=O)n2-c1c(F)cccc1F [TCMDC-141720]
  % Inhibition: 17.64%

## CC(C)c1ccc2oc(-c3ccc(NC(=O)c4ccc([N+](=O)[O-])o4)cc3)nc2c1 [TCMDC-124010]
  % Inhibition: 79.92%

## CCCCn1c(N)c(N(Cc2ccco2)C(=O)C=Cc2cc(OC)c3c(c2)OCCO3)c(=O)[nH]c1=O [TCMDC-125328]
  % Inhibition: -14%

## CC(=O)C1(c2ccccc2)CCN(CCC2(c3ccc(Cl)c(Cl)c3)CN(C(=O)C3CCCCC3)CCO2)CC1 (stereo not shown) [TCMDC-135326]
  % Inhibition: -73.48%

## COc1ccccc1/C=C/C(=O)N(C)C1CCN(CCCCCNC(=O)/C=C/c2ccc(Cl)c(Cl)c2)C1 (stereo not drawn) [TCMDC-139996]
  % Inhibition: 13.3%

## CNC(=O)c1ccccc1Nc1nc(Nc2ccc(CCN3CCN(C)CC3)cc2)ncc1Cl [TCMDC-133800]
  % Inhibition: 8.334%

## N[C@@H](CCNC1CCN(c2cccc(C(F)(F)F)c2)CC1)Cc1ccc(F)c(F)c1 [TCMDC-132301]
  % Inhibition: 119.6%

## CC1CN=C(c2ccc(NC(=O)Nc3ccc(C4=NCC(C)N4)cc3)cc2)N1 (stereo not drawn) [TCMDC-137210]
  % Inhibition: -10.63%

## O=C(NCCc1ccc(Cl)c(Cl)c1)[C@@H]1CCCN1C(=O)c1ccc(O)c(-c2cccc(C(F)(F)F)c2)c1 [TCMDC-140822]
  % Inhibition: 3.039%

## CCOc1ccc(-c2nonc2NC(=O)c2ccccc2OC)cc1OCC [TCMDC-125198]
  % Inhibition: 87.63%

## CC1CN(c2cc(=O)n(Cc3ccc(NC(=O)Nc4ccc(-c5ccccc5)cc4)cc3)cn2)CC(C)N1 (stereo not shown) [TCMDC-133372]
  % Inhibition: 24.66%

## COc1ccc(-c2cnn3ccc(Nc4cc(OC)c(OC)c(OC)c4)nc23)cc1OC [TCMDC-134383]
  % Inhibition: 101%

## N#CC(NC(=O)C=Cc1ccccc1)c1ccccc1 (stereo not drawn) [TCMDC-131635]
  % Inhibition: -0.4742%

## Cc1ccc(/C=C/C(=O)NC2CCC(N3CCC(c4ccccc4C)CC3)CC2)cc1C (stereo not shown) [TCMDC-133526]
  % Inhibition: -66.55%

## CC(C)(CNCc1cccc(Oc2cccc(C(F)(F)F)c2)c1)c1nc(-c2ccc(Cl)c(O)c2)c(-c2ccnc(N)n2)[nH]1 [TCMDC-141166]
  % Inhibition: 55.63%

## Cc1cc(NC(=O)NCCN2CCC(NS(=O)(=O)c3ccc(Br)cc3)C2)c2ccccc2n1 (stereo not drawn) [TCMDC-136139]
  % Inhibition: 5.798%

## CC(C)(CN1CCCC1)CN(Cc1ccc(-c2ccc(C(F)(F)F)cc2)cc1)C(=O)Cn1c(CCc2cccc(F)c2F)nc(=O)c2ccccc21 [TCMDC-141098]
  % Inhibition: 107.5%

## Cc1ccc(C(=O)NC2C(=O)NC2c2ccccc2)c(C)c1 (stereo not shown) [TCMDC-131386]
  % Inhibition: 4.246%

## N#Cc1cccc(NC(=O)c2ccc(S(=O)(=O)NCC3CCCN3CC3CCCCC3)cc2)c1 (stereo not drawn) [TCMDC-133796]
  % Inhibition: -13.1%

## Cc1[nH]c2c(C)cc(NS(C)(=O)=O)cc2c1C1CCN(CC2CCN(C(=O)/C=C/c3ccc(Cl)c(Cl)c3)CC2)CC1 [TCMDC-140173]
  % Inhibition: -57.53%

## N=C(N)c1ccc(Nc2nccc(Nc3nc(-c4ccccc4)cs3)n2)cc1 [TCMDC-136090]
  % Inhibition: -20.73%

## C/C=C1\CN2CC[C@H]1C[C@H]2[C@H](O)c1ccnc2ccc(OC)cc12 [TCMDC-138074]
% Inhibition
  % Inhibition: 4.282%

## Cc1[nH]c(C)c(-c2ccc(CCc3ccc(C(F)(F)F)cc3)nc2)c(=O)c1Cl [TCMDC-136051]
  % Inhibition: 71.49%

## O=S(=O)(NCCN1CCCC1)c1ccc(-c2ccc(CNCc3ccccc3)cc2)cc1F [TCMDC-132236]
  % Inhibition: 50.96%

## O=C(N[C@@H](CC1CCCCC1)C(=O)NCCN1CCCCC1)c1ccc(O)c(-c2cccc(C(F)(F)F)c2)c1 [TCMDC-140818]
  % Inhibition: 37.36%

## CCc1ccc(CN2CCC(CN(c3ccc(N4CCOCC4)c(F)c3)S(=O)(=O)c3ccc(C(C)(C)CC)cc3)CC2)cc1 [TCMDC-135290]
  % Inhibition: -12.43%

## COc1ccc(-c2ccc(NC(=O)c3cccs3)cc2)cc1CN1CCCN(C)CC1 [TCMDC-132509]
  % Inhibition: -9.366%

## Cn1cncc1C(=O)Nc1cccc(-c2ccc(-c3nc4ccccc4[nH]3)cc2)c1 [TCMDC-137060]
  % Inhibition: 87.09%

## O=C(O)C[C@H](NC(=O)CCCNC(=O)c1cccc(-c2ccc(Cl)c(Cl)c2)c1)C(=O)O [TCMDC-139508]
  % Inhibition: 11.45%

## O=C(Nc1ccc2nc(-c3ccc4nc(NC(=O)C5CCCCC5)sc4c3)[nH]c2c1)C1CCCCC1 [TCMDC-125768]
  % Inhibition: -44.12%

## Cc1cc(C(=O)Nc2ccc3c(c2)CCN3C2CCN(Cc3csc4ccccc34)C2)no1 (stereo not shown) [TCMDC-135082]
  % Inhibition: 15.45%

## Cc1c(-c2ccccc2)ccc2[nH]cc(CC#N)c12 [TCMDC-139748]
  % Inhibition: 49.07%

## CC[C@H](C)CNC(=O)c1cncc(-c2ccc(CNC3CCCC3)cc2)c1 [TCMDC-134232]
  % Inhibition: 8.826%

## O=C(NC1CCCCC1)N(Cc1ccccc1-c1ccc(CNCCc2ccccc2)cc1)C1CCN(Cc2ccccc2)CC1 [TCMDC-140625]
  % Inhibition: 106.9%

## CC(C)NCc1ccc(-c2cccc(-c3nc4ccc(F)cc4[nH]3)c2)cc1 [TCMDC-132737]
  % Inhibition: 4.072%
